Where “and” joins values, the source holds several entries; their conditions need not be identical. Equal values may be shown once. Results filed as inconclusive are left out. Calls of active or inactive are those of the source. Unless noted, calls follow the shape of the dose curve; as a rule, active = well fitted curve in the direction sought with a large enough effect; inconclusive = small, poorly fitted or top-dose-only effect, or another doubt; inactive = no such curve, though single readings can be large; an effect the other way counts as inactive or inconclusive.
Key:
[1] = Cellular Toxicity (caspase-3) HUV-EC-C (AID 656);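 also: 0% = DMSO basal and 100% = 100 µM tamoxifen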
Summary of the method: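 HUV-EC-C cells (1000/well) in complete medium, compound-treated 16 h at 37 °C; caspase-3/7 activity read by Caspase-Glo 3/7 luminescence. Normalized to DMSO (basal) and 100 uM tamoxifen (100%); AC50 from Hill-equation concentration-response fits.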

[2] = MultiTox-Fluor Cytotoxicity Assay - LYMP1-001 - Live Cells (AID 947);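 also: 0% = DMSO only and full inhibition = tetraoctylammonium bromide control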
[3] = Cell Viability - LYMP2-003 (AID 965);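 also: cells exposed to compounds for 24 h before reading; 0% = DMSO only and full effect = 92 µM tetraoctylammonium bromide; nearly all actives have a fitted effect of over 50% in size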
Summary of the method: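 Human lymphoblastoid LYMP2-003 cells, 2500/well, exposed to compounds for 24 h at 37 C in complete medium. Viability read as intracellular ATP by CellTiter-Glo luminescence; AC50 from Hill-equation fits of qHTS concentration-response data.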

[4] = Cell Viability - LYMP2-015 (AID 971);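 also: 0% = DMSO only and full effect = 92 µM tetraoctylammonium bromide; nearly all actives have a fitted effect of over 55% in size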
Summary of the method: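 AC50 values reflect Hill-model fits of ATP-based luminescence (CellTiter-Glo) from a human lymphoblastoid line, 2500 cells/well, treated 24 hr at 37 C.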

[5] = Cell Viability - LYMP2-020 (AID 986);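 also: series mostly up to about 92 µM; plate controls were DMSO only for no effect and tetraoctylammonium bromide at 92 µM for full effect; nearly all actives have a fitted effect of over 55% in size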
Summary of the method: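 Cells at 2500 per well receive a 24 hr compound exposure at 37 C. Viability is measured as ATP-dependent luciferase luminescence, with AC50 modeled from qHTS concentration-response curves.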

[6] = Cell Viability - LYMP1-002 - Assay at 40 hr (AID 994);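 also: 0% = DMSO only and full inhibition = 92 µM tetraoctylammonium bromide; nearly all actives have a fitted effect of over 60% in size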
Summary of the method: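 Concentration-dependent ATP loss after 40 hr treatment at 37 C defined toxicity; AC50 values were obtained by fitting the standard Hill equation.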

[7] = target: Bile acid receptor (Homo sapiens) (UniProt Q96RI1); assay: qHTS assay for small molecule antagonists of farnesoid X receptor signaling (AID 588526; calls by dose curve; also: % is scaled to controls: 0 for no effect and ±100 for the full control effect)
Bile acid receptor (Homo sapiens), sequence (Q96RI1 whole entry, looked up): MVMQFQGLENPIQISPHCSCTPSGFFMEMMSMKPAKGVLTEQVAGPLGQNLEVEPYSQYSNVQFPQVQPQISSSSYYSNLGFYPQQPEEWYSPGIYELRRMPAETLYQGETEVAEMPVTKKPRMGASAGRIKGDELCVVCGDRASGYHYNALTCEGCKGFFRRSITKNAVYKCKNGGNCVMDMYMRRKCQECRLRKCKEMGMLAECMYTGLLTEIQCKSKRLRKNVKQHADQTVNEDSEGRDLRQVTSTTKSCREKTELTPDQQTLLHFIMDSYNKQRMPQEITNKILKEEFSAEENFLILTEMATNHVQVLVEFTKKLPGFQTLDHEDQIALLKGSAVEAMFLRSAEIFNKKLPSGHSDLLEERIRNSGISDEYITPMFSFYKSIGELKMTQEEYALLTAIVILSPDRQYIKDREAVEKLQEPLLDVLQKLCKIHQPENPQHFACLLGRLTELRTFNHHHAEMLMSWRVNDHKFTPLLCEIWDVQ
Summary of the method: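 Beta-lactamase reporter antagonist mode: HEK293T FXR-UAS-bla cells, titrated compound, CDCA stimulation, 16 h 37 C, CCF4 dye 2 h RT. Data normalized to CDCA 50 uM and DMSO; Hill-fit IC50.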

[8] = target: Glucocorticoid receptor (Homo sapiens) (UniProt P04150); assay: qHTS assay for small molecule agonists of glucocorticoid receptor signaling (AID 588532; active = well fitted curve in the direction sought with a large enough effect in the signal ratio, with a control signal flat; the % refers to the signal ratio;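 also: 100% = dexamethasone at 0.1 µM and 0% = DMSO only wells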); conditions: HeLa MMTV-bla, beta-lactamase ratio, agonist, 18 h; stronger effect = higher value; percent of dexamethasone control, DMSO zero
Glucocorticoid receptor (Homo sapiens), sequence (P04150 whole entry, looked up): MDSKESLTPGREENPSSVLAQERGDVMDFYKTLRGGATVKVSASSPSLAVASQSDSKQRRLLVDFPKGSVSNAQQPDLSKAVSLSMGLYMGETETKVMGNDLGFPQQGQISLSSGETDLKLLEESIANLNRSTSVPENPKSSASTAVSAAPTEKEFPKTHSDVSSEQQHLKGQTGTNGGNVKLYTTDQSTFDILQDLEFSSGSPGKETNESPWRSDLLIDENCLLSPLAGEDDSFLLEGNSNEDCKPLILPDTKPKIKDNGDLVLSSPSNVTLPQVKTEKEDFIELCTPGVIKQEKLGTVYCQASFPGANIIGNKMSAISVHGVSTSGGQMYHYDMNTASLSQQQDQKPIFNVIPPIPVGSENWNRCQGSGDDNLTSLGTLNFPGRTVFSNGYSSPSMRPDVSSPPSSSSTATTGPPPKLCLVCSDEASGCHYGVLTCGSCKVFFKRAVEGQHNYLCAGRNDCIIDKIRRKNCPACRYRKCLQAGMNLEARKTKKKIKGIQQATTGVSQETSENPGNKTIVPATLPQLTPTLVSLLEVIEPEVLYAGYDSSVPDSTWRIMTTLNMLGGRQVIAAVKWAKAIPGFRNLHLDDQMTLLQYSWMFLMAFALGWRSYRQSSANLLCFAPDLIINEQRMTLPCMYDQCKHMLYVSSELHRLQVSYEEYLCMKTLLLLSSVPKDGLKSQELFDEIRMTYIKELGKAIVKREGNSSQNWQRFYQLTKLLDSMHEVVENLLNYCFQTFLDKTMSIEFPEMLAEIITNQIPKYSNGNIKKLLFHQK
Summary of the method: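 Quantitative HTS using CellSensor MMTV-bla HeLa cells in charcoal/dextran-treated serum; compounds tested up to 92 uM. After 18 h at 37 C, CCF4 dye reported reporter induction.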

[9] = qHTS assay for small molecule antagonists of peroxisome proliferator-activated receptor delta signaling (AID 588535; active = well fitted inhibition curve with a large enough effect in the signal ratio, with a control signal flat, not every such curve was filed as active; the % refers to the signal ratio;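 as to max response: cells co-treated with a PPAR-delta agonist as stimulator during compound exposure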); conditions: HEK293T PPARd-UAS-bla, beta-lactamase FRET ratio, 18 h; 460 nm channel
Summary of the method: (§1)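 Antagonist-mode qHTS using GeneBLAzer PPAR-delta-UAS-bla HEK293T cells; compound exposure 18 hrs at 37 C over a titration. Ratiometric CCF4 fluorescence at 460/530 nm; concentration-response points fitted to the Hill equation.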

[10] = target: Peroxisome proliferator-activated receptor delta (Homo sapiens) (UniProt Q03181); assay: as above
Peroxisome proliferator-activated receptor delta (Homo sapiens), sequence (Q03181 whole entry, looked up): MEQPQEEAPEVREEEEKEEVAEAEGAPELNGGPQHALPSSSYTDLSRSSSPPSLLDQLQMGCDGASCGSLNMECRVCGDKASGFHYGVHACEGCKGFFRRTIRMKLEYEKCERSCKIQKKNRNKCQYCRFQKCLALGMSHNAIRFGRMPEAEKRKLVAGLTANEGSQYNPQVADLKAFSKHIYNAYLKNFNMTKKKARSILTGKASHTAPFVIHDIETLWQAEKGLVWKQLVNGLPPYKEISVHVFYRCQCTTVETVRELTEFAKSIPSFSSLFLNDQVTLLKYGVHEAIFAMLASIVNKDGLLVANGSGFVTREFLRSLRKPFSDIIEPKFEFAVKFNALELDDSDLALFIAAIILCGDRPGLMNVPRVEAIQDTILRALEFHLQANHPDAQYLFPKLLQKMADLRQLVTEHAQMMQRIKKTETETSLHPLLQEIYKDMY
Summary of the method: as §1

[11] = target: Vitamin D3 receptor (Homo sapiens) (UniProt P11473); assay: qHTS assay for small molecule antagonists of vitamin D receptor signaling (AID 588541; calls by dose curve;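 also: receptor activated by calcitriol during compound treatment; series mostly up to about 77 µM; % is scaled to controls: 0 for no effect and ±100 for the full control effect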)
Vitamin D3 receptor (Homo sapiens), sequence (P11473 whole entry, looked up): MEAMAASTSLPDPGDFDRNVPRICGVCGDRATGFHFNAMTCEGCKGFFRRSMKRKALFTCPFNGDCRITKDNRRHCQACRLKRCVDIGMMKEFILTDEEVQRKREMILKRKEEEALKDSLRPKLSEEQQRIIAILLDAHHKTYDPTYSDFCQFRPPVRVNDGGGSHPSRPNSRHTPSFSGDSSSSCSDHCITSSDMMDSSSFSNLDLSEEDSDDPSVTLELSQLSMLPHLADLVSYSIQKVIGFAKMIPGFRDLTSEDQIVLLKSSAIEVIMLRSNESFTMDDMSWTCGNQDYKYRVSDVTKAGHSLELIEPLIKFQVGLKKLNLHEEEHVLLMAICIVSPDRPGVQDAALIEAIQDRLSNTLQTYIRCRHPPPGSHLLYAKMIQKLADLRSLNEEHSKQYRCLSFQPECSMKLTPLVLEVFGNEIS
Summary of the method: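 Antagonist-mode beta-lactamase reporter assay: HEK293T VDR-UAS-bla cells were exposed to titrated compound alongside 1-alpha,25-dihydroxyvitamin D3 at 3 nM final for 16 h. Values were normalized to the 50 nM agonist control and DMSO basal, with IC50 and efficacy from Hill equation fits.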

[12] = target: Vitamin D3 receptor (Homo sapiens) (UniProt P11473); assay: qHTS assay for small molecule agonists of vitamin D receptor signaling (AID 588543; calls by dose curve;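 also: 0% = DMSO basal and 100% = reference agonist control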)
Summary of the method: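 VDR-UAS-bla HEK293T cells, 2000/well, 2% charcoal-stripped FBS; compound titration 16 h at 37 C; CCF4 beta-lactamase ratio read. Normalized to 50 nM 1-alpha,25-dihydroxyvitamin D3 (100%) and DMSO; Hill fit gives EC50, efficacy.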

[13] = qHTS assay for small molecule agonists of the antioxidant response element (ARE) signaling pathway (AID 651741; active = well fitted activation curve with a large enough effect in the signal ratio; the % refers to the signal ratio; also: potency is read from the fitted curve at half-maximal effect; as to activation: % of control where 0% means no effect)
Summary of the method: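 Agonist activity is measured as ARE-driven beta-lactamase expression in a stable HepG2 reporter line, using 16 h compound treatment at 37 C and a FRET substrate fluorescence readout after 2 h.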

[14] = qHTS assay for small molecule activators of the p53 signaling pathway (AID 651743; active = well fitted activation curve with a large enough effect in the signal ratio, not every such curve was filed as active; the % refers to the signal ratio; also: series mostly up to about 92 µM; % of control where 0% means no effect); conditions: HCT-116 p53RE-bla, beta-lactamase FRET ratio, 16 h; activation: stronger effect = higher value
Summary of the method: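 A beta-lactamase reporter under p53 response element control, stably carried by HCT-116 cells, reported pathway activation. Test compounds were applied for 16 hours at 37 C, and fluorescence was measured 2 hours after adding the B/G FRET substrate.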

[15] = qHTS assay for small molecule activators of the nuclear factor-kappa B (NF-kB) signaling pathway (AID 651749; active = well fitted activation curve with a large enough effect in the signal ratio; the % refers to the signal ratio; also: series mostly up to about 77 µM; % of control where 0% means no effect); conditions: NF-kB-bla ME-180 cells, beta-lactamase FRET ratio, 16 h; activation: stronger effect = higher value
Summary of the method: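 FRET-based beta-lactamase detection in ME-180 cells reports NF-kB response-element-driven transcription following overnight (16 hr) compound treatment.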

[16] = target: Nuclear receptor subfamily 1 group I member 2 (Rattus norvegicus) (UniProt Q9R1A7); assay: qHTS assay for small molecule activators of the rat pregnane X receptor (rPXR) signaling pathway (AID 651751; call rule not given here; also: 0% is about no effect); conditions: rPXR reporter cells, luciferase (One-Glo), 24 h
Nuclear receptor subfamily 1 group I member 2 (Rattus norvegicus), sequence (Q9R1A7 whole entry, looked up): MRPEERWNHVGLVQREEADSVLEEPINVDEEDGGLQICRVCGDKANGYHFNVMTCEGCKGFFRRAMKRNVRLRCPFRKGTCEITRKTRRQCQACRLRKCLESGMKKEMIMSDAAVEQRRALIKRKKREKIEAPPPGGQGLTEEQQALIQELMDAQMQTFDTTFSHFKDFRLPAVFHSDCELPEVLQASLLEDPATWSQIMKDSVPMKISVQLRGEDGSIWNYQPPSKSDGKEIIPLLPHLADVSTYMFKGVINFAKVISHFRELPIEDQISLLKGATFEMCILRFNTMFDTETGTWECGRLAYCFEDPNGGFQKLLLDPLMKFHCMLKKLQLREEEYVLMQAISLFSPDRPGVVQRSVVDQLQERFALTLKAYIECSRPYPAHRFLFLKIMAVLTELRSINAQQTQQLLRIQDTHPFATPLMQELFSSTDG

[17] = target: Cytochrome P450 3A4 (Homo sapiens) (UniProt P08684); assay: qHTS Assay for Inhibitors and Substrates of Cytochrome P450 3A4 (AID 884); also: series mostly up to about 57 µM; % is scaled to controls: 0 for no effect and ±100 for the full control effect; nearly all actives have a fitted effect of over 50% in size
Cytochrome P450 3A4 (Homo sapiens), sequence (P08684 whole entry, looked up): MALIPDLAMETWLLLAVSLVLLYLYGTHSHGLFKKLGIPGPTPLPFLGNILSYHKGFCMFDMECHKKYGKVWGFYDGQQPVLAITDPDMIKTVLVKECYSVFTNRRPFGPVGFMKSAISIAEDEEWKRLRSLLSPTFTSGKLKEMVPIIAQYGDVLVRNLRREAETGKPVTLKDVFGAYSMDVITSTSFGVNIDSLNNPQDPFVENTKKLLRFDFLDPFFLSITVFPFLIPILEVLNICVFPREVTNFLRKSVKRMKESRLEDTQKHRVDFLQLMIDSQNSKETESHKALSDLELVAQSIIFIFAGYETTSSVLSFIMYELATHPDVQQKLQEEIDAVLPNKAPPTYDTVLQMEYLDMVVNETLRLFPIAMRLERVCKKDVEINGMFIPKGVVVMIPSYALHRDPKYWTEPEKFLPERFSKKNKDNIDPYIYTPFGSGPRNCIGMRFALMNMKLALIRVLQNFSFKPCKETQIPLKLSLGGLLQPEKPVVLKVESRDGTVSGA
Summary of the method: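 Luminescent readout of luciferin produced by CYP3A4 (20 nM) dealkylation of Luciferin-PPXE, 25 uM (its KM). NADPH-driven reaction ran 60 min at RT after 10 min compound preincubation; data scaled to 57 uM ketoconazole as 100% inhibition.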

[18] = qHTS assay for small molecule activators of the human pregnane X receptor (PXR) signaling pathway (AID 720659; call rule not given here; also: 0% is about no effect)
[19] = target: Peroxisome proliferator-activated receptor gamma (Homo sapiens) (UniProt P37231); assay: qHTS assay for small molecule antagonists of peroxisome proliferator-activated receptor gamma signaling (AID 588537; active = well fitted inhibition curve with a large enough effect in the signal ratio, with a control signal flat, not every such curve was filed as active; the % refers to the signal ratio;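 also: reporter cells co-stimulated with 50 nM rosiglitazone agonist during compound treatment; % of control where 0% means no effect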)
Peroxisome proliferator-activated receptor gamma (Homo sapiens), sequence (P37231 whole entry, looked up): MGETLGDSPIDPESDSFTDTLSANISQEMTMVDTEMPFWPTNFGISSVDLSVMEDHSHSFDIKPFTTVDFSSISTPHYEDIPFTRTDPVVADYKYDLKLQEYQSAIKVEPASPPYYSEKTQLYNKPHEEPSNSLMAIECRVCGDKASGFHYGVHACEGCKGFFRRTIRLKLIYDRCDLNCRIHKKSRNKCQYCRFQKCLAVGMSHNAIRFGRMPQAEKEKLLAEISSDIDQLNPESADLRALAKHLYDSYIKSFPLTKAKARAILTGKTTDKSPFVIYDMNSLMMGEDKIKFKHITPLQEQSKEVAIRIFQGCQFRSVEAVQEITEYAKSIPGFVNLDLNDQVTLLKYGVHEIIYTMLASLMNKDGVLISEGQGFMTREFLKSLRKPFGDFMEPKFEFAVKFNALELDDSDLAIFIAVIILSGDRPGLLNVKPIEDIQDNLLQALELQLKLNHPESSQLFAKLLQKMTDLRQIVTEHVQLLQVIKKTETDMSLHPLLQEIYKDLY
Summary of the method: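 Cell-based beta-lactamase assay; GW9662 served as the antagonist control. Stimulation used rosiglitazone, final 50 nM, 16 h, 37 C.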

S=C=Nc1cccc2ccccc12
active: Potency [13] 47.3 µM
inactive: outcome [1] | Potency [2] | Potency [3] | Potency [4] | Potency [5] | Potency [6] | outcome [7] | activation [8] 2.48% | Potency [10] | outcome [11] | outcome [12] | activation [14] 3.44% | activation [15] 2.04% | max response [16] 5.78%
-3.26%: max response [9]

O=C(Cl)C(Cl)(Cl)Cl
inactive: outcome [1] | Potency [17] | Potency [2] | Potency [3] | Potency [4] | Potency [5] | Potency [6] | outcome [7] | activation [8] -1.29% | Potency [10] | outcome [11] | outcome [12] | Potency [13] | activation [14] -0.85% | activation [15] -1.07% | max response [16] -0.469% | outcome [18]
6.34%: max response [9]

C=C(Cl)Cl
-8.55%: max response [9]
inactive: outcome [1] | Potency [17] | Potency [4] | activation [8] -1.7% | Potency [10] | Potency [19] | Potency [13] | activation [14] -1.18% | max response [16] -3.03% | outcome [18]

Clc1ccc2ccccc2c1
-27.9%: max response [9]
inactive: Potency [17] | Potency [2] | Potency [3] | Potency [4] | outcome [7] | activation [8] -0.849% | Potency [10] | Potency [19] | outcome [11] | outcome [12] | Potency [13] | activation [14] 1.92% | max response [16] 7.07% | outcome [18]

C=CC(=C)C
inactive: Potency [17] | Potency [2] | Potency [3] | Potency [4] | outcome [7] | activation [8] -4.98% | Potency [10] | Potency [19] | outcome [11] | outcome [12] | activation [14] -2.92% | max response [16] 11% | outcome [18]
-16.7%: max response [9]

CC(O)CCl (centres undefined)
active: Potency [13] 54.5 µM
-27.3% and -9.22%: max response [9]
inactive: outcome [1] | Potency [17] | Potency [2] | Potency [3] | Potency [5] | outcome [7] | activation [8] -3.59% and -2.54% | Potency [10] | Potency [19] | outcome [11] | outcome [12] | activation [15] 1% and -0.134% | max response [16] 4.48% and -2.85% | outcome [18]

CCOc1ccc(N)cc1
inactive: outcome [1] | Potency [17] | Potency [3] | Potency [5] | outcome [7] | activation [8] 2.46% | outcome [12] | activation [14] 1.96% | activation [15] -0.228% | max response [16] 3.36% | outcome [18]

CCCCCCCC(=O)Cl
inactive: outcome [1] | Potency [17] | Potency [6] | outcome [7] | activation [8] 5.97% | activation [14] -1.82% | activation [15] -0.835% | max response [16] 5.82% | outcome [18]

O=C=NC1CCCCC1
inactive: outcome [1] | Potency [17] | Potency [2] | Potency [3] | Potency [5] | outcome [7] | activation [8] 10.3% | Potency [19] | outcome [11] | outcome [12] | Potency [13] | activation [14] -1.8% and -1.61% | outcome [18]

CC(C)(c1ccccc1)c1ccc(O)cc1
13%: max response [9]
inactive: outcome [1] | Potency [2] | Potency [4] | Potency [5] | outcome [7] | activation [8] 2.95% and 9.77% | Potency [10] | outcome [11] | outcome [12] | activation [14] -4.52% and -0.799% | activation [15] -0.397% and -3.49% | max response [16] 0.482% and 0.567%

OCC1CO1 (centres undefined)
-3.17% and 28.4%: max response [9]
inactive: Potency [17] | Potency [6] | outcome [7] | activation [8] -12% | Potency [10] | Potency [19] | outcome [11] | outcome [12] | Potency [13] | activation [14] -2.94% and 1.37% | max response [16] -4.01% and -4.87% | outcome [18]

— PubChem BioAssay (NCATS)
